The labels stand for the following.
B1: ENSMUSG00000028439.351|Fam219a (ssRNA)
RNA: GGGAGUUCUACAGUCCGACGAUCGCUUCGAUAUCCGCAUGCUACCCCCCACCGCAUCCCCACUGGGCUCUUUGACUCACCCUUCUAGAACAUGGGUGCCUCCUCUCUUUAGACUGCUGCCUUUGCCUCUGACUUCCUGUGGGAUUGAGAGCCAAGGGCCAGUGCCCUUGUGAGCGCACUAGUUCCGAAGCAGGCAAGGGCAUUAGGUGGUAUAUACAUAGCGGGUAGGGGUAGGAAGCUGGCAGCCUGCAGCUUCCAAGUCCAAGGAGAGCACACAGUUCCCUCCUUCCCUGCCUGGAAGUUGCUCUUGCGGUCGCACUAGUGUGGAAUUCUCGGGUGUCAAGG
B2: ENSMUSG00000061578.187|Ksr2 (ssRNA)
RNA: GGGAGUUCUACAGUCCGACGAUCGCUUCGAUAUCCGCAUGCUAUUGUGCACACUCAGCACCCCAUCUUCCAAGCCUUUCUUCAUCCCCCACCUUCUUUUGGGAAGGGGUGGCACAGAGUGAAUGGGAAGGAGAGCCCUGAGGUCACUGGUCCACAUGCCCAAAGCCAUGCCCCCCAGUGAUCAGACCUGACACAAGAGGCAAAGCUGUCCCUAAGCAGAGAAUUAGCAGGGUUAGCCAGACAGCAAAAUCCAUGUAAACAUACAAAACCACCCCCCCUUUUUGAGUGGCCCUAUUGGAUGUACCUCUUGCGGUCGCACUAGUGUGGAAUUCUCGGGUGUCAAGG
B3: ENSMUSG00000029028.21|Lrrc47 (ssRNA)
RNA: GGGAGUUCUACAGUCCGACGAUCGCUUCGAUAUCCGCAUGCUAUGUGCUGUAGGUGUCUGUGUGGGUGUGGGUGUGCUGUAGGUGUCUGUGUGGGUGUGGGUGUGCUAUAGGUAUCUGUGGGUGUGCUGUAGGUGUCUGUGUGGGUGUGCUGUAGGUGUCUGUGUAGGUGUGGGUGUGCUGUAGGUGUCUGUGUGGGUGUGCUAGGUGUCUGUAUAGGUGUGGGUGUGCUGUAGAUGUCUGUGUAGGUAUGGGUGUGCUGUAGAUCUUUGUAGGUGUAGGUAUGCUGUAGGUAUCUGGGUGUGCUCUUGCGGUCGCACUAGUGUGGAAUUCUCGGGUGUCAAGG
B4: ENSMUSG00000029028.19|Lrrc47 (ssRNA)
RNA: GGGAGUUCUACAGUCCGACGAUCGCUUCGAUAUCCGCAUGCUAUGUAGGUGUGGGUGUGCUGUAGGUGUCUGUGUGGGUGUGGGUGUGCUGUAGGUGUCUGUGUGGGUGUGGGUGUGCUAUAGGUAUCUGUGGGUGUGCUGUAGGUGUCUGUGUGGGUGUGCUGUAGGUGUCUGUGUAGGUGUGGGUGUGCUGUAGGUGUCUGUGUGGGUGUGCUAGGUGUCUGUAUAGGUGUGGGUGUGCUGUAGAUGUCUGUGUAGGUAUGGGUGUGCUGUAGAUCUUUGUAGGUGUAGGUAUGCUGUAGGCUCUUGCGGUCGCACUAGUGUGGAAUUCUCGGGUGUCAAGG
B5: ENSMUSG00000029028.28|Lrrc47 (ssRNA)
RNA: GGGAGUUCUACAGUCCGACGAUCGCUUCGAUAUCCGCAUGCUAUCUGUGUGGGUGUGGGUGUGCUAUAGGUAUCUGUGGGUGUGCUGUAGGUGUCUGUGUGGGUGUGCUGUAGGUGUCUGUGUAGGUGUGGGUGUGCUGUAGGUGUCUGUGUGGGUGUGCUAGGUGUCUGUAUAGGUGUGGGUGUGCUGUAGAUGUCUGUGUAGGUAUGGGUGUGCUGUAGAUCUUUGUAGGUGUAGGUAUGCUGUAGGUAUCUGGGUGUGGGUAUGCUGUAGAUGUCUGUGUAGGUGUGGAUAUGCUGUAGGCUCUUGCGGUCGCACUAGUGUGGAAUUCUCGGGUGUCAAGG
B6: ENSMUSG00000029028.20|Lrrc47 (ssRNA)
RNA: GGGAGUUCUACAGUCCGACGAUCGCUUCGAUAUCCGCAUGCUAUGUGGGUGUGCUGUAGGUGUCUGUGUGGGUGUGGGUGUGCUGUAGGUGUCUGUGUGGGUGUGGGUGUGCUAUAGGUAUCUGUGGGUGUGCUGUAGGUGUCUGUGUGGGUGUGCUGUAGGUGUCUGUGUAGGUGUGGGUGUGCUGUAGGUGUCUGUGUGGGUGUGCUAGGUGUCUGUAUAGGUGUGGGUGUGCUGUAGAUGUCUGUGUAGGUAUGGGUGUGCUGUAGAUCUUUGUAGGUGUAGGUAUGCUGUAGGUAUCUGCUCUUGCGGUCGCACUAGUGUGGAAUUCUCGGGUGUCAAGG
B7: ENSMUSG00000029028.44|Lrrc47 (ssRNA)
RNA: GGGAGUUCUACAGUCCGACGAUCGCUUCGAUAUCCGCAUGCUAUAGGUGUCUGUGUGGGUGUGCUAGGUGUCUGUAUAGGUGUGGGUGUGCUGUAGAUGUCUGUGUAGGUAUGGGUGUGCUGUAGAUCUUUGUAGGUGUAGGUAUGCUGUAGGUAUCUGGGUGUGGGUAUGCUGUAGAUGUCUGUGUAGGUGUGGAUAUGCUGUAGGUAUCUGGGUGUGCUGUAGGUGUCUGUGUGGGUGUGGGUGUGCUGUGGGUGUCUGUGUGGGUGUGCUGUAGGUGUCUGUAGGUGUGGGUAUGCUGCACUCUUGCGGUCGCACUAGUGUGGAAUUCUCGGGUGUCAAGG
B8: ENSMUSG00000029028.68|Lrrc47 (ssRNA)
RNA: GGGAGUUCUACAGUCCGACGAUCGCUUCGAUAUCCGCAUGCUAAGGUGUGGAUAUGCUGUAGGUAUCUGGGUGUGCUGUAGGUGUCUGUGUGGGUGUGGGUGUGCUGUGGGUGUCUGUGUGGGUGUGCUGUAGGUGUCUGUAGGUGUGGGUAUGCUGCAGGUGUGGGUGUGCUGUAGAUCUCUAUAGGUGUGGGUGUGCUGUAGGGGUCUGUGUGGGUAUAGGUGUGGGUGUGCUGUAGAUUCUGUGUAACUGGUUCUUUGCUGUUUCUCUGGGUGUUUUAAGGUGUCUGCUUUUGUCCAGGUCUCUUGCGGUCGCACUAGUGUGGAAUUCUCGGGUGUCAAGG
B9: ENSMUSG00000029028.67|Lrrc47 (ssRNA)
RNA: GGGAGUUCUACAGUCCGACGAUCGCUUCGAUAUCCGCAUGCUACUGUGUAGGUGUGGAUAUGCUGUAGGUAUCUGGGUGUGCUGUAGGUGUCUGUGUGGGUGUGGGUGUGCUGUGGGUGUCUGUGUGGGUGUGCUGUAGGUGUCUGUAGGUGUGGGUAUGCUGCAGGUGUGGGUGUGCUGUAGAUCUCUAUAGGUGUGGGUGUGCUGUAGGGGUCUGUGUGGGUAUAGGUGUGGGUGUGCUGUAGAUUCUGUGUAACUGGUUCUUUGCUGUUUCUCUGGGUGUUUUAAGGUGUCUGCUUUUGUCUCUUGCGGUCGCACUAGUGUGGAAUUCUCGGGUGUCAAGG
B10: ENSMUSG00000029028.38|Lrrc47 (ssRNA)
RNA: GGGAGUUCUACAGUCCGACGAUCGCUUCGAUAUCCGCAUGCUAUGUGCUGUAGGUGUCUGUGUAGGUGUGGGUGUGCUGUAGGUGUCUGUGUGGGUGUGCUAGGUGUCUGUAUAGGUGUGGGUGUGCUGUAGAUGUCUGUGUAGGUAUGGGUGUGCUGUAGAUCUUUGUAGGUGUAGGUAUGCUGUAGGUAUCUGGGUGUGGGUAUGCUGUAGAUGUCUGUGUAGGUGUGGAUAUGCUGUAGGUAUCUGGGUGUGCUGUAGGUGUCUGUGUGGGUGUGGGUGUGCUGUGGGUGUCUGUGUGGGCUCUUGCGGUCGCACUAGUGUGGAAUUCUCGGGUGUCAAGG
B11: ENSMUSG00000029028.66|Lrrc47 (ssRNA)
RNA: GGGAGUUCUACAGUCCGACGAUCGCUUCGAUAUCCGCAUGCUAAGAUGUCUGUGUAGGUGUGGAUAUGCUGUAGGUAUCUGGGUGUGCUGUAGGUGUCUGUGUGGGUGUGGGUGUGCUGUGGGUGUCUGUGUGGGUGUGCUGUAGGUGUCUGUAGGUGUGGGUAUGCUGCAGGUGUGGGUGUGCUGUAGAUCUCUAUAGGUGUGGGUGUGCUGUAGGGGUCUGUGUGGGUAUAGGUGUGGGUGUGCUGUAGAUUCUGUGUAACUGGUUCUUUGCUGUUUCUCUGGGUGUUUUAAGGUGUCUGCCUCUUGCGGUCGCACUAGUGUGGAAUUCUCGGGUGUCAAGG
B12: ENSMUSG00000029028.179|Lrrc47|115:119 (ssRNA)
RNA: GGGAGUUCUACAGUCCGACGAUCGCUUCGAUAUCCGCAUGCUAACAGAUGCUUCGUGGACUGUGCCUCACACAUGGCCCUGCAGGCUCCAUGUCAGCGUGUCCCACUAUUCAUGUCCCAUCUCUGUGCAUCCUGACUGCGCACAUCCCAUCUCCGCAACACAACGCAUCUGUACCAGCACACAGCUGCCAUCCCUCGAGCCACAGUGCCUGGUCCUAAGGACCCAGCAGCUGCACAGAGGACUUGGUGGCCCCGUGCCUUGCCAUCUGGCUGAGAAGAGAACCAGACCCUCAGCCUUCCCCCUCUCUUGCGGUCGCACUAGUGUGGAAUUCUCGGGUGUCAAGG
B13: ENSMUSG00000058297.511|Spock2 (ssRNA)
RNA: GGGAGUUCUACAGUCCGACGAUCGCUUCGAUAUCCGCAUGCUAAGGAGGCAAAGUUGGUGAGAGUCCUGGGACAUCUUACCCCCAGUGUUCCACAGGAGUCGUGACCACGUGUGAUGGGUGGGCACAGGUCUGCCUUGCUCCAGCCCCCUCCCUUGGUUUCUGUUGGUACCCAUUUGGCUUUUAUCUGCUUUCUGCUUCACCACUAAGUGCGUAGGUGGGGUCUUUUGAUAUCGGCUCCCCAAAGCCCAAGCCCACAGCCCUAGGAGAGAACCAGGGGCCCAUCUUUGACACCUGGGCCAUCACUCUUGCGGUCGCACUAGUGUGGAAUUCUCGGGUGUCAAGG

In all, about 9,900 sequences were measured (“r (bound/input frequency ratio)”: median about 0.7, highest 2% from about 6.5 on). This is one part of a sample in which the highest values are shown more often than they occur.

Chain of TDP-43 (Q13148 whole entry): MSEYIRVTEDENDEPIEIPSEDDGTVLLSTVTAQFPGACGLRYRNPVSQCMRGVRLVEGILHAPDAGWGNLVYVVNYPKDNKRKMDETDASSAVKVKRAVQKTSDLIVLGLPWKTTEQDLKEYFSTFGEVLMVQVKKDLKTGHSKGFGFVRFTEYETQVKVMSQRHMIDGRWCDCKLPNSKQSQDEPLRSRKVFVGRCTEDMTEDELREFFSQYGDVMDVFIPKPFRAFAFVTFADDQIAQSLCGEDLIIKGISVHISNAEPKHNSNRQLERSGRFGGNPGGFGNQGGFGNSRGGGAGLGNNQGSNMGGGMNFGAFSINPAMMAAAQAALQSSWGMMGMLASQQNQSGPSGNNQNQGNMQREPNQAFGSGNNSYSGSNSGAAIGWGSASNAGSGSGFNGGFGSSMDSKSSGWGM

For this assay, the target named is TDP-43 (Homo sapiens, UniProt Q13148 1-414). The experiment in a line: RNA Bind-n-Seq with designed 260-mer pool; 25 mM Tris-HCl, 150 mM KCl, 3 mM MgCl2, BSA (printed 500 mg/mL), 20 units/mL SUPERase IN; pH not stated; 500 nM RNA pool, 1 h, 4 C; TDP-43 5, 50, 500 nM; high values mean tight binding. Particulars: protein: recombinant; tags: SBP (GST cleaved off with PreScission; pGEX-GST-SBP). The gist of the method:
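Binding (R) is the ratio of each oligo's mapped-read-normalized abundance in the bound fraction to its abundance in the input. To obtain it, SBP-tagged recombinant TDP-43 (5, 50 or 500 nM) on streptavidin beads was incubated with 500 nM of an in vitro-transcribed 260-nt 3′ UTR oligo pool for 1 h at 4 °C in 25 mM Tris-HCl, 150 mM KCl, 3 mM MgCl2, BSA and SUPERase IN. The RNA retained after washing was released with biotin, then reverse transcribed, amplified by PCR and sequenced.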
B1: the binding signal was 0.423 R (bound/input frequency ratio).
On to B2, for which the binding signal was 0.56 R (bound/input frequency ratio).
The result for B3 reads 5.32 R (bound/input frequency ratio); that for B4, 6.81 R (bound/input frequency ratio); that for B5, 6.68 R (bound/input frequency ratio).
The result for B6 reads 5.01 R (bound/input frequency ratio); that for B7, 6.44 R (bound/input frequency ratio).
In the case of B8, the binding signal was 7.46 R (bound/input frequency ratio).
The result for B9 reads 6.13 R (bound/input frequency ratio); that for B10, 5.89 R (bound/input frequency ratio); that for B11, 4.75 R (bound/input frequency ratio).
The same measure for B12: 0.745 R (bound/input frequency ratio); for B13: 1.02 R (bound/input frequency ratio).

For the origin of these results see publication PMC12864922, “TDP-43 directly inhibits mRNA accumulation in neurites through modulation of mRNA stability”.
